ALDH1A1 inh = qHTS Assay for Inhibitors of Aldehyde Dehydrogenase 1 (ALDH1A1); Purified ALDH1A1, NADH fluorescence, propionaldehyde substrate; Potency, µM (top dose mostly 75.3 µM), inactives show at the top dose activity, negative = inhibition, most hits filed as inhibitors; actives 7.3% (n = 220,000);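 note: potency is the fitted concentration of half-maximal effect; plate controls were no enzyme wells and a reference inhibitor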
Target sequence (P00352 whole entry, looked up): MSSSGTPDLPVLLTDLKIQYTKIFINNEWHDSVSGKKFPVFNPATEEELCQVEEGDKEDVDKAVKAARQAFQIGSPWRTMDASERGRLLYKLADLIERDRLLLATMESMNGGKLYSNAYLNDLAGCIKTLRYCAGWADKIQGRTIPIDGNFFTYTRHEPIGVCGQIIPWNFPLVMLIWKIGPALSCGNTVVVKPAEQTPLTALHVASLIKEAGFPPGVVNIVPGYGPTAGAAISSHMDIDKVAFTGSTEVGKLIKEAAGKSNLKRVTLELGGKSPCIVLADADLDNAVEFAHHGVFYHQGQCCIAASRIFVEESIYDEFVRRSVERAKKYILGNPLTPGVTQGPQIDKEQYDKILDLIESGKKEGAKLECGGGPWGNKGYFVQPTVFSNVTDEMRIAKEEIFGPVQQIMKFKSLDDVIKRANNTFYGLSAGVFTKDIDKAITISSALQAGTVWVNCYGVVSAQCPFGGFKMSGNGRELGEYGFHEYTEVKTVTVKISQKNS
HTT cytoprotect = qHTS Multiplex Assay to Identify Dual Action Probes in a Cell Model of Huntington: Cytoprotection (ATP) | PC12 HTT-Q103 induced, cytoprotection, ATP luminescence, 40 h | Potency, µM (top dose mostly 56.4 µM), inactives show cytoprotection (ATP increase), most hits filed as activators | actives 0.14% (n = 230,000) | AID 1471, 2008; active = well fitted curve in the direction sought with a large enough effect; inconclusive = small, poorly fitted or top-dose-only effect, or another doubt; inactive = no such curve, though single readings can be large; an effect the other way counts as inactive or inconclusive; note: potency is the fitted concentration of half-maximal effect; % of control where 0% means no effect; nearly all actives have a fitted effect of over 45% in size
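ATP quantification (ATPlite) reports survival of PC12 cells in which tebufenozide, 100 nM final, switches on Htt exon 1 with 103 glutamines linked to GFP; compounds are titrated.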
HPGD block = qHTS Assay for Inhibitors of HPGD (15-Hydroxyprostaglandin Dehydrogenase); 15-hydroxyprostaglandin dehydrogenase [NAD(+)] (Homo sapiens), P15428; actives 4.3% (n = 150,000); Potency, µM, for the others: at the top dose activity change, negative = inhibition, actives largely listed as inhibitors; purified HPGD, NADH fluorescence kinetic, PGE2 substrate; AID 894, 2007; note: potency is the fitted concentration of half-maximal effect; % is set by controls: 0 for no effect and ±100 for the full control effect
Target sequence (P15428 whole entry, looked up): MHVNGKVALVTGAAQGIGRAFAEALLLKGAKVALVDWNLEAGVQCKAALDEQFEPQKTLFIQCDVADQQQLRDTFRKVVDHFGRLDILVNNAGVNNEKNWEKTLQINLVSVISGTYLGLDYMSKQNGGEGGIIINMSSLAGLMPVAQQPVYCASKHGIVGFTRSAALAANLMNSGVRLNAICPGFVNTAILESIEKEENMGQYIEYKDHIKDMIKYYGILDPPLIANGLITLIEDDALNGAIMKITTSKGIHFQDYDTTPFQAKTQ
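20 nM HPGD preincubated 15 min at room temperature with compound in 50 mM Tris-HCl pH 8, 0.01% Tween 20. Started with 1 mM NAD+ and 30 uM prostaglandin E2; NADH fluorescence (360/450 nm) read 5 times over 30-s intervals, last minus first.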
CBFb RUNX1 block = qHTS Assay for Compounds Blocking the Interaction Between CBF-beta and RUNX1 for the Treatment of Acute Myeloid Leukemia | Runt-related transcription factor 1 (Homo sapiens) + Core-binding factor subunit beta … | AlphaScreen CBFb-His/RUNX1-biotin binding, biochemical | Potency, µM (highest dose often 59.8 µM), without a hit: at the highest dose activity, negative = inhibition, hits mostly inhibitors | 230,000 tested, under 10 active | AID 1477, 2009; active = well fitted curve in the direction sought with a large enough effect; inconclusive = small, poorly fitted or top-dose-only effect, or another doubt; inactive = no such curve, though single readings can be large; an effect the other way counts as inactive or inconclusive; note: % of control where 0% means no effect
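Compounds were screened at multiple concentrations against a preformed CBF-beta(His)/RUNX1(biotin) complex (30 nM of each) for 15 min at room temperature, followed by 90 min with nickel and streptavidin beads and AlphaScreen reading.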
KDM4E inh = qHTS Assay for Inhibitors of Human Jumonji Domain Containing 2E (JMJD2E) | actives 1.6% (n = 230,000) | Potency, µM (titrated, usually from 57.1 µM), inactives show top-dose activity change, negative = inhibition, most hits filed as inhibitors | JMJD2E catalytic domain, FDH-coupled NADH fluorescence (FDH is formaldehyde dehydrogenase) | Lysine-specific demethylase 4E (Homo sapiens), B2RXH2;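 note: potency is the fitted concentration of half-maximal effect; 0% = wells with enzyme and -100% = buffer wells without enzyme; nearly all actives have a fitted effect of over 50% in size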
HTT aggregate = qHTS Multiplex Assay to Identify Dual Action Probes in a Cell Model of Huntington: Aggregate Formation (GFP) | PC12 HttQ103-GFP aggregates, Acumen cytometry, 40 h | Potency, µM (doses to about 46.1 µM), for the others: top-dose activity change, negative = inhibition, most hits filed as inhibitors | actives 1.1% (n = 220,000); active = well fitted curve in the direction sought with a large enough effect; inconclusive = small, poorly fitted or top-dose-only effect, or another doubt; inactive = no such curve, though single readings can be large; an effect the other way counts as inactive or inconclusive; note: potency is the fitted concentration of half-maximal effect; % is set by controls: 0 for no effect and ±100 for the full control effect; nearly all actives have a fitted effect of over 60% in size
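Steps: seed 1500 PC12 HTTQ103-GFP cells/well; add tebufenozide, 100 nM final; add compound titration; add ATPLite reagent; quantify GFP aggregates by laser scanning cytometry.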
An asterisk follows results filed as active; ? = inconclusive; nt = no result given; [ ] = dose if it differs, or a comment. Shown are actives, neighbours in structure and some others; about 9.8% of the full set was active somewhere. Unless noted, calls come from the whole dose curve; as a rule, active = well fitted inhibition curve with a large enough effect (not every such curve was filed as active); inconclusive = small, poorly fitted or top-dose-only effect, or another doubt; inactive = no such curve, though single readings can be large or run the other way.

SMILES	ALDH1A1 inh	HTT cytoprotect	HPGD block	CBFb RUNX1 block	KDM4E inh	HTT aggregate
Clc1ccccc1OCc1nnc(-c2ccccc2Br)o1	?	-26.5%	20µM*	21.3%	-3.3%	-11.1%
Cc1cc(C(=O)COc2ccccc2C(N)=O)c(C)n1C1CC1	?	-28.4%	nt	-13.5%	2.7%	0.2%
CCOC(=O)CNC(=O)c1ccc(C#CC2(O)CCCCC2)cc1	3.0%	nt	-0.6%	5.1%	1.7%	-13.9%
COc1ccc(C(=O)Nc2cccc3c2C(=O)NC3=O)cc1S(=O)(=O)N1CCOCC1	?	-1.1%[10 µM]	?	2.1%	?	13.9%
CCOC(=O)c1nnn(-c2nonc2N)c1CSc1ccc(C)cc1	4.47µM*	5.9%	-23.1%	4.9%	-0.6%	8.3%
CN(C)S(=O)(=O)Oc1cccc(C(=O)Nc2ccc(Cl)c(Cl)c2)c1	12.6µM*	-45.8%	-14.0%	10.3%	-1.6%	12.6µM*
Cc1ccc(S(=O)(=O)Nc2ccc(O)c3ncccc23)cc1	1.26µM*	-181.6%	nt	?	25.1µM*	?
Cn1nnc(NC(=S)NC(=O)c2ccc(-c3ccc(Br)cc3)o2)n1	7.94µM*	nt	nt	-5.2%	-20.8%	-11.0%
COc1cccc(/C=N/NC(=O)CNC(=O)COc2ccccc2)c1O	nt	-4.9%[10 µM]	nt	-3.5%	8.91µM*	-24.6%[9.22 µM]
CCOC(=O)CSC1=C(C#N)C(c2ccc(Cl)cc2)C(C(=O)OC)C(=O)N1 (stereo not given)	25.1µM*	-16.8%[0.074 µM]	-26.4%	4.4%	-22.8%	2.8%
COc1ccccc1CN(Cc1cc2c(C)ccc(C)c2[nH]c1=O)Cc1nnnn1Cc1ccco1	14.1µM*	-2.3%[1.9 µM]	-7.4%	-1.5%	?	?
COc1cc(OC)c(NC(C)C(=O)N2CCCC2)cc1Cl (stereo not given)	-3.1%	8.3%	nt	-10.8%	4.6%	19.4%
Cc1cc(C)nc(SCCc2ccncc2)n1	25.1µM*	-4.3%[10 µM]	-21.4%	?	?	-23.1%
CC(C)(C)Nc1nc2ccc([N+](=O)[O-])cc2o1	nt	7.8%[10 µM]	nt	11.6%	-10.3%	-1.2%[9.22 µM]
O=C(CO/N=C/c1ccccc1OC(F)F)N1CCc2ccccc21	15.8µM*	7.2%[10 µM]	-10.4%	1.6%	-0.8%	9.9%
COc1cccc(OCC(=O)Nc2c(C(=O)Nc3ccc(OC)cc3OC)oc3ccccc23)c1	nt	-8.0%[0.074 µM]	nt	nt	nt	nt
Cc1nc2c3ccccc3nc(SCC(=O)N3CC(C)CC(C)C3)n2n1 (stereo not given)	7.08µM*	-2.0%	?	0.4%	3.1%	18.9%
COc1cc(/C=C/C(=O)OC(C)C(=O)Nc2c(C)n(C)n(-c3ccccc3)c2=O)ccc1OCC#N (stereo not given)	?	-9.3%	nt	18.4%	?	10.5%
COCC(=O)NC1CC2CCC(C1)N2C(=S)Nc1ccccc1C(=O)OC (stereo not given)	-15.7%	-6.2%[10 µM]	nt	15.9%	5.6%	22.3%[9.22 µM]
CNC(=S)N/N=C/c1cn(Cc2ccc(F)cc2)c2ccccc12	28.2µM*	17.9%[10 µM]	-14.6%	-21.6%	3.8%	?
COc1ccc(NCc2ccc([N+](=O)[O-])s2)cc1	-15.1%	-10.8%[10 µM]	-6.7%	-28.6%	?	?
Oc1cc2c(cc1O)[C@@H]1c3ccc(O)c(O)c3OC[C@]1(O)C2	-1.6%	-120.2%	11.2µM*	?	14.1µM*	nt
[O-][n+]1c(CN2CCCCC2)nc2cccc3c2c1-c1ccccc1-3	1µM*	-2.2%[10 µM]	?	nt	nt	nt
Cc1ccc(S(=O)(=O)CCSc2nc(C)cc(C(F)(F)F)c2C#N)cc1	0.355µM*	19.6%[10 µM]	-27.3%	0.5%	-21.4%	?
CSCC[C@H](NC(=O)[C@H](CCC(N)=O)NC(=O)[C@H](CCCCN)NC(=O)[C@H](CCCNC(=N)N)NC(=O)[C@H](Cc1ccc(O)cc1)NC(=O)[C@H](CCCNC(=N)N)NC(=O)[C@H](CO)NC(=O)[C@H](Cc1ccc(O)cc1)NC(=O)[C@H](CO)NC(=O)[C@H](CC(=O)O)NC(=O)[C@@H](NC(=O)[C@@H](N)Cc1ccccc1)[C@@H](C)O)C(=O)N[C@@H](C)C(=O)N[C@H](C(=O)N[C@@H](CCCCN)C(=O)N[C@@H](CCCCN)C(=O)N[C@@H](Cc1ccc(O)cc1)C(=O)N[C@@H](CC(C)C)C(=O)N[C@@H](C)C(=O)N[C@@H](C)C(=O)N[C@H](C(=O)N[C@@H](CC(C)C)C(=O)NCC(=O)N[C@@H](CCCCN)C(=O)N[C@@H](CCCNC(=N)N)C(=O)N[C@@H](Cc1ccc(O)cc1)C(=O)N[C@@H](CCCCN)C(=O)N[C@@H](CCC(N)=O)C(=O)N[C@@H](CCCNC(=N)N)C(=O)N[C@H](C(=O)N[C@@H](CCCCN)C(=O)N[C@@H](CC(N)=O)C(=O)N[C@@H](CCCCN)C(N)=O)C(C)C)C(C)C)C(C)C	nt	nt	nt	16.3%	nt	nt
SMILES	ALDH1A1 inh	HTT cytoprotect	HPGD block	CBFb RUNX1 block	KDM4E inh	HTT aggregate
COc1cc(/C=C(/C#N)c2nc3ccccc3c(=O)[nH]2)ccc1O	-0.7%	-0.1%[10 µM]	14.1µM*	2.9%	2.2%	24.3%
CCOC1=NC(C(=O)O)c2ccccc2/C(=C(/C)Cl)N1 (stereo not given)	3.98µM*	-20.2%	-2.2%	9.0%	5.9%	-8.7%
O=C(c1ccccc1)N1N=C(c2ccco2)CC1c1cccs1 (stereo not given)	?	-14.6%[10 µM]	nt	-0.8%	-15.7%	-1.7%[9.22 µM]
COC(=O)c1ccc(NC(=S)NCCCn2ccnc2)cc1	1.7%	nt	nt	-1.8%	3.6%	nt
COc1ccc2c(CC(=O)NCc3cccs3)coc2c1	-10.6%	-39.5%	nt	?	?	16.8%
COc1ccc(S(=O)(=O)N2CCN(CCC(=O)Nc3ccccc3F)CC2)cc1	1.12µM*	14.2%	-11.3%	1.2%	-1.3%	?
CS(=O)(=O)Nc1ccc([N+](=O)[O-])cc1OC1CCCCC1	22.4µM*	5.2%	-28.5%	10.3%	-16.1%	nt
O=C1CCC=C1C(O)c1ccccc1 (stereo not given)	1.1%	-11.1%	-13.5%	-11.9%	7.4%	nt
Cc1ccc([C@@H](O)c2cnc(C)n2Cc2ccccc2)cc1	10.1%[13.5 µM]	20.2%[10 µM]	-6.5%	nt	nt	nt
CC(=O)CSc1nc(N)c(C#N)c(-c2cccs2)c1C#N	?	23.7%	-19.3%	0.2%	-0.4%	14.1µM*
COc1ccc(C(=O)CN2C(=O)C(C)(C)Oc3ccc(C(=O)N4CCCCCC4)cc32)cc1	-9.3%	0.4%[10 µM]	8.91µM*	2.9%	3.8%	20.1%
CSCC[C@H](N)C(=O)N[C@@H](CCCN=C(N)N)C(=O)N[C@@H](CC(C)C)C(=O)N[C@@H](Cc1ccccc1)C(=O)N[C@H](C(=O)O)C(C)C	nt	nt	nt	11.3%	nt	nt
COc1cc(/C=C2/NC(=O)N(Cc3ccccc3F)C2=O)ccc1Oc1ccc([N+](=O)[O-])cn1	0.224µM*	nt	-8.2%	-3.0%	9.9%	-29.9%

High-throughput results (PubChem BioAssay)
